Assay results published in PubChem BioAssay AID1159580 (chemical genetic matrix, 2015).
Among all 5,500 compounds or so, about 2,000 (36%) were called active. Not shown: some 18% with an inconclusive outcome. Cut-off read from the data, not from the text of the source: active = normalized growth mostly below about 0.91 (no sharp cut-off); inconclusive = no clear call, values can overlap the other calls; inactive = mostly above about 0.92. This is one part of the list.

Assay: chemical genetic growth profiling, strain panel (AID 1159580);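 note: tested at 20 µM; growth read once vehicle control cultures reached saturation at 30 °C; 1 = growth at the plate median or of vehicle wells; lower values mean less growth of the strain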
Conditions: growth OD

Measured: normalized growth

NC(=O)NC(=O)Cc1ccccc1
inactive: S. cerevisiae deletion strains, locus YJR075W, strain HOC1, hits give low values 1.01 | S. cerevisiae deletion strains, locus YKL009W, strain mrt4, hits give low values 0.99 | S. cerevisiae deletion strains, locus YKL068W, hits give low values 0.998 | S. cerevisiae deletion strains, locus YKL085W, strain MDH1 (second series), hits give low values 0.994 | S. cerevisiae deletion strains, locus YKL085W, strain MDH1, hits give low values 0.994 | S. cerevisiae deletion strains, locus YKL160W, strain elf1, hits give low values 0.941 | S. cerevisiae deletion strains, locus YKL190W, strain CNB1, hits give low values 1.03 | S. cerevisiae deletion strains, locus YKR001C, strain vps1, hits give low values 0.994 | S. cerevisiae deletion strains, locus YKR026C, strain gcn3, hits give low values 0.993 | S. cerevisiae deletion strains, locus YKR091W, strain srl3, hits give low values 0.98 | S. cerevisiae deletion strains, locus YLL001W, strain dnm1, hits give low values 1.02 | S. cerevisiae deletion strains, locus YLL026W, hits give low values 0.984 | S. cerevisiae deletion strains, locus YLL041C, strain sdh2, hits give low values 1 | S. cerevisiae deletion strains, locus YLR027C, strain aat2, hits give low values 0.988 | S. cerevisiae deletion strains, locus YLR039C, strain RIC1, hits give low values 1.02 | S. cerevisiae deletion strains, locus YLR058C, strain SHM2, hits give low values 1.01 | S. cerevisiae deletion strains, locus YLR102C, strain apc9, hits give low values 0.999 | S. cerevisiae deletion strains, locus YLR113W, strain HOG1, hits give low values 1.01 | S. cerevisiae deletion strains, locus YLR221C, strain rsa3, hits give low values 1.03 | S. cerevisiae deletion strains, locus YLR258W, strain gsy2, hits give low values 0.977 | S. cerevisiae deletion strains, locus YLR262C, strain YPT6 (second series), hits give low values 0.99 | S. cerevisiae deletion strains, locus YLR262C, strain YPT6, hits give low values 1.05 | S. cerevisiae deletion strains, locus YLR268W, strain sec22, hits give low values 0.985 | S. cerevisiae deletion strains, locus YLR320W, strain mms22, hits give low values 1.02 | S. cerevisiae deletion strains, locus YLR330W, strain CHS5, hits give low values 1.01 | S. cerevisiae deletion strains, locus YLR342W, strain FKS1 (second series), hits give low values 1.05 | S. cerevisiae deletion strains, locus YLR342W, strain FKS1, hits give low values 0.999 | S. cerevisiae deletion strains, locus YLR357W, strain rsc2, hits give low values 0.949 | S. cerevisiae deletion strains, locus YLR370C, strain arc18, hits give low values 0.966 | S. cerevisiae deletion strains, locus YLR371W, strain rom2, hits give low values 0.997 | S. cerevisiae deletion strains, locus YLR384C, strain iki3, hits give low values 0.982 | S. cerevisiae deletion strains, locus YLR418C, strain cdc73, hits give low values 0.998 | S. cerevisiae deletion strains, locus YML016C, strain PPZ1, hits give low values 1.01 | S. cerevisiae deletion strains, locus YML032C, strain rad52, hits give low values 1 | S. cerevisiae deletion strains, locus YML120C, strain ndi1, hits give low values 1.01 | S. cerevisiae deletion strains, locus YML124C, strain tub3, hits give low values 0.996 | S. cerevisiae deletion strains, locus YMR058W, strain fet3, hits give low values 0.978 | S. cerevisiae deletion strains, locus YMR078C, strain ctf18, hits give low values 0.997 | S. cerevisiae deletion strains, locus YMR125W, strain sto1, hits give low values 0.957 | S. cerevisiae deletion strains, locus YMR129W, hits give low values 0.966 | S. cerevisiae deletion strains, locus YMR205C, strain PFK2, hits give low values 1.01 | S. cerevisiae deletion strains, locus YMR223W, strain ubp8, hits give low values 1.01 | S. cerevisiae deletion strains, locus YMR231W, strain pep5, hits give low values 1 | S. cerevisiae deletion strains, locus YMR263W, strain SAP30, hits give low values 1.01 | S. cerevisiae deletion strains, locus YMR307W, strain GAS1, hits give low values 1.08 | S. cerevisiae deletion strains, locus YNL067W, strain RPL9B, hits give low values 1.02 | S. cerevisiae deletion strains, locus YNL071W, strain lat1, hits give low values 0.995 | S. cerevisiae deletion strains, locus YNL128W, strain TEP1, hits give low values 1 | S. cerevisiae deletion strains, locus YNL153C, strain GIM3, hits give low values 1.03 | S. cerevisiae deletion strains, locus YNL183C, strain NPR1, hits give low values 0.94 | S. cerevisiae deletion strains, locus YNL209W, strain ssb2, hits give low values 0.975 | S. cerevisiae deletion strains, locus YNL233W, strain BNI4, hits give low values 1.01 | S. cerevisiae deletion strains, locus YNL248C, strain rpa49, hits give low values 0.917 | S. cerevisiae deletion strains, locus YNL250W, strain rad50, hits give low values 0.992 | S. cerevisiae deletion strains, locus YNL271C, strain bni1, hits give low values 0.992 | S. cerevisiae deletion strains, locus YNL298W, strain CLA4, hits give low values 1 | S. cerevisiae deletion strains, locus YNL307C, strain MCK1, hits give low values 0.994 | S. cerevisiae deletion strains, locus YNL322C, strain KRE1 (second series), hits give low values 0.965 | S. cerevisiae deletion strains, locus YNL322C, strain KRE1, hits give low values 1.01 | S. cerevisiae deletion strains, locus YNR049C, strain mso1, hits give low values 0.962 | S. cerevisiae deletion strains, locus YNR052C, strain pop2, hits give low values 0.989 | S. cerevisiae deletion strains, locus YOL006C, strain TOP1, hits give low values 1.14 | S. cerevisiae deletion strains, locus YOL012C, strain htz1 1.28 | S. cerevisiae deletion strains, locus YOL147C, strain pex11, hits give low values 0.997 | S. cerevisiae deletion strains, locus YOR001W, strain rrp6, hits give low values 1.02 | S. cerevisiae deletion strains, locus YOR061W, strain CKA2, hits give low values 1 | S. cerevisiae deletion strains, locus YOR069W, strain VPS5, hits give low values 1 | S. cerevisiae deletion strains, locus YOR070C, strain gyp1, hits give low values 0.996 | S. cerevisiae deletion strains, locus YOR080W, strain dia2, hits give low values 0.986 | S. cerevisiae deletion strains, locus YOR083W, strain WHI5, hits give low values 0.913 | S. cerevisiae deletion strains, locus YOR106W, strain vam3, hits give low values 0.96 | S. cerevisiae deletion strains, locus YOR136W, strain idh2, hits give low values 0.995 | S. cerevisiae deletion strains, locus YOR144C, strain elg1, hits give low values 0.994 | S. cerevisiae deletion strains, locus YOR184W, strain ser1, hits give low values 0.988 | S. cerevisiae deletion strains, locus YOR231W, strain MKK1, hits give low values 0.988 | S. cerevisiae deletion strains, locus YOR265W, strain rbl2, hits give low values 0.99 | S. cerevisiae deletion strains, locus YOR270C, strain vph1, hits give low values 0.979 | S. cerevisiae deletion strains, locus YOR290C, strain snf2, hits give low values 0.936 | S. cerevisiae deletion strains, locus YOR316C, strain cot1, hits give low values 0.994 | S. cerevisiae deletion strains, locus YPL051W, strain arl3, hits give low values 0.974 | S. cerevisiae deletion strains, locus YPL055C, strain LGE1, hits give low values 1.08 | S. cerevisiae deletion strains, locus YPL078C, strain atp4, hits give low values 0.955 | S. cerevisiae deletion strains, locus YPL106C, strain sse1, hits give low values 0.992 | S. cerevisiae deletion strains, locus YPL240C, strain hsp82, hits give low values 0.997 | S. cerevisiae deletion strains, locus YPL241C, strain CIN2, hits give low values 1.03 | S. cerevisiae deletion strains, locus YPL256C, strain CLN2, hits give low values 0.96 | S. cerevisiae deletion strains, locus YPR119W, strain clb2, hits give low values 1 | S. cerevisiae deletion strains, locus YPR141C, strain kar3, hits give low values 0.988 | S. cerevisiae deletion strains, locus YPR163C, strain tif3, hits give low values 0.995 | S. cerevisiae deletion strains, locus YPR167C, strain met16, hits give low values 0.996 | S. cerevisiae deletion strains, strain wtn01, hits give low values 0.976 | S. cerevisiae strains, strain wild type, hits give low values 1.06
